For test [1], the target named is Aldehyde dehydrogenase, mitochondrial (Homo sapiens) (UniProt P05091). Description: qHTS for Inhibitors of the Aldehyde Dehydrogenase Family (ALDH2) Primary screen (AID 2061308; further: nearly all actives have a fitted effect of over 55% in size). (Quantitative high-throughput screening tests each substance at several concentrations.)
In test [2] the target is Retinaldehyde dehydrogenase 3 (Homo sapiens) (UniProt P47895). Description: qHTS for Inhibitors of the Aldehyde Dehydrogenase Family (ALDH1A3) Primary screen (AID 2061315).

Inconclusive results are not listed. A call without a number means that no potency is given here. A number with no mark means an inactive call. Active and inactive are the calls of the source. The call rests on the fitted dose curve; in most records, active means well fitted curve in the direction sought with a large enough effect; inconclusive means small, poorly fitted or top-dose-only effect, or another doubt; inactive means no such curve, though single readings can be large; an effect the other way counts as inactive or inconclusive.

For 41 compounds, Potency results are on record in PubChem BioAssay (NCATS).

Consider `C=C[C@@]12COC(=O)C(=C)C1[C@@H](O)[C@H](C(=C)C(=O)OC)[C@@H](OC(=O)C(=C)CO)C2` (some centres not stated), for which the Potency entry in test [1] and in test [2] was “inactive” in each case.
Consider `CCOc1ccc(NC(=O)Nc2ccc(-c3nc4ccccc4[nH]3)cc2)cc1`, for which the Potency entry in test [1] and in test [2] was “inactive” each time.
On to `Cc1cc2c(s1)c1cnn(Cc3cc(C(F)(F)F)ccc3F)c(=O)c1n2C`, for which the Potency result in test [1] and in test [2] was “inactive” each time.
As for `O=C(CNC(=O)C1CCCCC1)OC(C(=O)Nc1cc(C(F)(F)F)ccc1Cl)c1ccccc1` (configuration not stated), the Potency result in test [1] and in test [2] was “inactive” in each case.
For `Cc1ccc(S(=O)(=O)Nc2cnccc2C(=O)Nc2nc(C3CCC3)cs2)cc1`, the Potency result in test [1] and in test [2] was “inactive” each time.
For the compound `Fc1ccccc1N1CCN(c2nc(-c3cccs3)nc3ccccc23)CC1`, the Potency result in test [1] and in test [2] was “inactive” throughout.
For the compound `CC(=O)Nc1ccc(-c2nc3ccccc3s2)cc1`, the Potency entry in test [1] and in test [2] was “inactive” throughout.
On to `Cc1ccc(NS(=O)(=O)c2ccc3c(c2)N(C)C(=O)CO3)cc1C`, for which the Potency entry in test [1] and in test [2] was “inactive” throughout.
Turning to `COc1ccc(S(=O)(=O)Nc2ccc(C)c(C)c2)cc1`, the Potency result in test [1] and in test [2] was “inactive” in each case.
For the compound `Fc1ccccc1-c1ccc(Nc2nc(-c3ccncc3)nc3ccccc23)cc1F`, the Potency result in test [1] and in test [2] was “inactive” each time.
With `Cc1cccc(CNc2ccnc(-c3cccc(C(F)(F)F)c3)n2)c1`, the Potency entry in test [1] and in test [2] was “inactive” throughout.
With `FC1(F)Oc2ccc(-c3ccc4ncnc(NCc5cccs5)c4c3)cc2O1`, the Potency result in test [1] and in test [2] was “inactive” in each case.
For the compound `Cc1cc(C)cc(N2CCN(C(=S)Nc3cc(C)cc(C)n3)CC2)c1`, the Potency entry in test [1] and in test [2] was “inactive” each time.
Take `Cc1cc(N[S+](=O)([O-])c2ccc3c(c2)CCC(=O)N3C)ccc1F`: the Potency result in test [1] and in test [2] was “inactive” in each case.
In the case of `CC(OC(=O)c1ccc(S(C)(=O)=O)c([N+](=O)[O-])c1)C(=O)NC1C2CC3CC(C2)CC1C3` (configuration not stated), the Potency entry in test [1] and in test [2] was “inactive” throughout.
Take `CN(C(=O)c1cccs1)c1cccnc1`: the Potency result in test [1] and in test [2] was “inactive” in each case.
With `Cc1ccc(S(=O)(=O)Nc2cnccc2C(=O)Nc2nc(-c3ccccc3F)cs2)cc1`, the Potency entry in test [1] and in test [2] was “inactive” throughout.
Turning to `COc1ccc(-c2nnc3n2N=C(c2c(OC)cccc2OC)CS3)c(OC)c1`, the Potency result in test [1] and in test [2] was “inactive” throughout.
On to `COc1ccc(S(=O)(=O)N2CCN(S(=O)(=O)c3ccc(OC)cc3)CC2)cc1`, for which the Potency entry in test [1] and in test [2] was “inactive” each time.
As for `O=C(O)c1ccc2c(c1)C(=O)N([C@H](Cc1ccc(Cl)cc1)C(=O)O)C2=O`, the Potency result in test [1] and in test [2] was “inactive” throughout.
Consider `CCN(C)c1ncnc2ccc(-c3ccc4c(c3)OCO4)cc12`, for which the Potency result in test [1] and in test [2] was “inactive” each time.
For the compound `Cc1ccc(S(=O)(=O)Nc2cnccc2C(=O)NCc2ccccc2)cc1`, the Potency entry in test [1] and in test [2] was “inactive” throughout.
Turning to `COc1cccc(C2c3c(ncn(-c4ccccc4C)c3=N)Oc3ccc4ccccc4c32)c1` (configuration not stated), the Potency entry in test [1] and in test [2] was “inactive” throughout.
On to `Cc1c(P(=S)(c2ccccc2)c2ccccc2)c2ccccc2n1CCc1ccccc1`, for which the Potency result in test [1] and in test [2] was “inactive” in each case.
`CS(=O)(=O)/C=C/c1nc(Nc2cc(F)cc(F)c2)c2ncn(CC(F)F)c2n1`: the Potency result in test [1] and in test [2] was “inactive” throughout.
Consider `Cc1ccc(-c2cc(C(=O)Nc3ccc(-n4cccn4)cc3)c3ccccc3n2)cc1C`, for which the Potency entry in test [1] and in test [2] was “inactive” in each case.
For the compound `CC(=O)Nc1ccc(Cl)cc1C(=O)c1ccc[nH]1`, the Potency result in test [1] and in test [2] was “inactive” in each case.
For `Cc1c(P(=S)(c2ccccc2)c2ccccc2)c2ccccc2n1CCCc1ccccc1`, the Potency result in test [1] and in test [2] was “inactive” throughout.
As for `N#Cc1cnc(NS(=O)(=O)c2ccc(NC(=O)Cc3ccc(F)c(Cl)c3)cc2)s1`, the Potency entry in test [1] and in test [2] was “inactive” throughout.
Consider `COc1ccc2nc(-c3ccccc3OCc3ccccc3)sc2c1`, for which the Potency result in test [1] and in test [2] was “inactive” in each case.
For `O=C1N/C(=C\c2ccco2)C(=O)N1Cc1ccc(F)cc1`, the Potency entry in test [1] and in test [2] was “inactive” throughout.
As to `O=S(=O)(Nc1ccc2ccccc2c1)c1ccc(NCc2cccc(Cl)c2O)cc1`, the Potency result in test [1] and in test [2] was “inactive” each time.
Take `Cc1cc(C)nc(NC(=S)N2CCN(c3ccc(NS(C)(=O)=O)nn3)CC2)c1`: the Potency result in test [1] and in test [2] was “inactive” throughout.
As for `Cc1cccc(CNc2ccc(S(=O)(=O)Nc3nccs3)cc2)c1O`, the Potency entry in test [1] and in test [2] was “inactive” each time.
On to `O=C(c1ccc2c(c1)ncn2-c1ccc(Cl)cc1)N1CCCCC1`, for which the Potency entry in test [1] and in test [2] was “inactive” throughout.
Take `O=C(Nc1nc(Nc2cc(F)cc(F)c2)nc(NC2CCCC2)n1)OCc1ccccc1`: the Potency result in test [1] and in test [2] was “inactive” throughout.
As for `O=C(O)c1ccc2c(c1)C(=O)N([C@H](Cc1cccc3ccccc13)C(=O)O)C2=O`, the Potency entry in test [1] and in test [2] was “inactive” in each case.
For the compound `Oc1cc(Nc2ccncc2)cc2cccnc12`, the Potency entry in test [1] and in test [2] was “inactive” in each case.
For `C(=C\c1cccs1)/c1cccnc1`, the Potency result in test [1] and in test [2] was “inactive” in each case.
Consider `Cc1nc(NC2CCCCC2)c2nc(-c3ccccc3)n(CCCN(C)C)c2n1`, for which the Potency entry in test [1] and in test [2] was “inactive” each time.
As to `COc1ccc(N2C(=O)c3ccccc3C2=O)cc1`, the Potency entry in test [1] and in test [2] was “inactive” each time.
